# Source: PubChem BioAssay AID504942 (Broad Institute, 2011)
# Measured potencies and affinities stand elsewhere. Activity calls are given as the source filed them. The rule behind the calls is not given here.
# Experiment: HeLa cell cytotoxicity, dose response, cytotoxicity control, 48 h, plate reader, cherry-picks (AID 504942)
# Conditions: series mostly up to 38 µM
row,SMILES,outcome
1,Cc1cc(C)nc(N(C#N)Cc2cccc([N+](=O)[O-])c2)n1,inactive
2,CCOC(=O)c1ccc(N2Cc3ccccc3C2=N)cc1,inactive
3,Clc1cccc(CNCCCSc2ncccn2)c1,inactive
4,O=C1C2C3C=CC(C4CC34)C2C(=O)N1Cc1ccco1 (stereo not given),inactive
5,N#CC(c1ccc(Cl)nn1)c1c(F)cccc1Cl (stereo not given),inactive
